Source: PubChem BioAssay AID1159580 (chemical genetic matrix, 2015)
Screen size: about 5,500 compounds; about 2,000 (36%) were called active. Not shown: some 18% with an inconclusive outcome. No stated cut-off is given here; in the data, active means normalized growth mostly below about 0.91 (no sharp cut-off); inconclusive means no clear call, values can overlap the other calls; inactive means mostly above about 0.92. The list shows a part of the results.

Assay: chemical genetic growth profiling, strain panel (AID 1159580);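 further: tested at 20 µM; growth read once vehicle control cultures reached saturation at 30 °C; 1 = growth at the plate median or of vehicle wells; lower values mean less growth of the strain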
Settings: S. cerevisiae deletion strains, growth OD

Measured: normalized growth

CC[C@H](CO)Nc1nc(NCc2ccccc2)c2ncn(C(C)C)c2n1
inactive: locus YAL013W, strain DEP1, active compounds read low 1.01 | locus YAL040C, strain CLN3, active compounds read low 0.992 | locus YCL061C, strain MRC1 (second series), active compounds read low 1 | locus YDR150W, strain NUM1, active compounds read low 0.992 | locus YDR363W, strain ESC2, active compounds read low 0.991 | locus YER002W, strain NOP16, active compounds read low 1.03 | locus YGR078C, strain PAC10, active compounds read low 0.995 | locus YGR229C, strain SMI1, active compounds read low 1.04 | locus YMR307W, strain GAS1, active compounds read low 0.967 | locus YNL128W, strain TEP1, active compounds read low 1.03 | locus YNL153C, strain GIM3, active compounds read low 1 | locus YNL175C, strain NOP13, active compounds read low 1 | locus YNL197C, strain WHI3, active compounds read low 1 | locus YNL224C, strain SQS1, active compounds read low 1.01 | locus YNL322C, strain KRE1, active compounds read low 1.02 | locus YOR083W, strain WHI5 (second series), active compounds read low 1.01 | locus YPL241C, strain CIN2, active compounds read low 0.997
